Compound activity: PubChem, National Center for Advancing Translational Sciences (NCATS)
Gal4-VP16 FLuc = VP16 counterscreen qHTS for inhibitors of ROR gamma transcriptional activity | actives 3.5% (n = 310,000) | Potency, µM (doses to about 53.6 µM), without a hit: at the highest dose activity, negative = inhibition, actives largely listed as inhibitors | Drosophila S2 Gal4-VP16 UAS-luciferase, luminescence, 20 h;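 note: Gal4-VP16 expression switched on by copper sulfate through the metallothionein promoter; % is set by controls: 0 for no effect and ±100 for the full control effect; nearly all actives have a fitted effect of over 50% in size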
RORgamma inh = qHTS for inhibitors of ROR gamma transcriptional activity. Drosophila S2 Gal4-RORgamma UAS-luciferase reporter, 20 h. Potency, µM (highest dose often 53.6 µM), inactives show top-dose activity change, negative = inhibition, most hits filed as inhibitors. AID 2551, 2010. actives 5.4% (n = 310,000). Nuclear receptor ROR-gamma (Mus musculus), P51450; note: % is set by controls: 0 for no effect and ±100 for the full control effect; nearly all actives have a fitted effect of over 60% in size
Target sequence (P51450 whole entry, looked up, the tested form may be a part): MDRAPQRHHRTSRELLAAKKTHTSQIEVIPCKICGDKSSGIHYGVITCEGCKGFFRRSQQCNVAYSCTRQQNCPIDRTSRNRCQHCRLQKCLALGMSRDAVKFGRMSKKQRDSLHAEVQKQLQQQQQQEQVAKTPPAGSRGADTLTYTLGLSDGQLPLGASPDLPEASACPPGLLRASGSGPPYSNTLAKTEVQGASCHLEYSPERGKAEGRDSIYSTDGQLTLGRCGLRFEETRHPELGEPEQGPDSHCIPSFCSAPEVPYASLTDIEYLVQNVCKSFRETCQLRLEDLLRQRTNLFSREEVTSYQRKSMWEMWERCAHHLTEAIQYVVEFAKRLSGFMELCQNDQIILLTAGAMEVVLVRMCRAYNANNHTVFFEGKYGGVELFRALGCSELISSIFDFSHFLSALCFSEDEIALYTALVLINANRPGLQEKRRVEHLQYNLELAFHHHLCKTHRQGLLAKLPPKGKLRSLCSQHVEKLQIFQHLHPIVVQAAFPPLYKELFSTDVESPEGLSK
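ROR gamma transcriptional activity was tracked as Gal4-UAS luciferase output in stably transfected Drosophila Schneider cells, with compound added 1 hr before 700 uM copper sulfate induction and a 20 hr ambient-temperature incubation.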
GLP-1R inv ag = qHTS of GLP-1 Receptor Inverse Agonists (Inhibition Mode); Glucagon-like peptide 1 receptor (Homo sapiens), P43220; HEK293 GLP-1R CRE-luciferase, luminescence, 24 h; GLP-1R form is constitutively active; Potency, µM (highest dose often 38.3 µM), for inactives: at the top dose activity change, negative = inhibition, hits mostly inhibitors; actives 1.6% (n = 410,000); AID 624417, 2012; note: % is set by controls: 0 for no effect and ±100 for the full control effect; nearly all actives have a fitted effect of over 55% in size
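Using stably transfected HEK293 (constitutively active GLP-1R, cAMP-luciferase reporter), compounds were incubated 24 hr and luciferase measured by luminescence.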
GLP-1R agonist = qHTS of GLP-1 Receptor Agonists. Glucagon-like peptide 1 receptor (Homo sapiens), P43220. Potency, µM (highest dose often 45.6 µM), without a hit: top-dose activation, usual class: activators. actives 0.007% (n = 380,000). HEK293 GLP-1R CRE-luciferase, luminescence, 4-6 h; cells express a hypersensitive GLP-1R form; note: % of control where 0% means no effect
HEK293 tox = qHTS of GLP-1 Receptor Inverse Agonists: Cytotox Screen | actives 0.13% (n = 410,000) | AID 624418, 2012 | Potency, µM (doses to about 38.3 µM), without a hit: at the top dose activity change, negative = inhibition, most hits filed as inhibitors | HEK293 cAMP-luciferase reporter cells, luminescence, 24 h;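 note: loss of luciferase light is scored as toxicity; % is set by controls: 0 for no effect and ±100 for the full control effect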
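1536-well qHTS counterscreen of the MLSMR; 200 cells/uL, 12 h pre-incubation, 23 nL cpd, 24 h at 37 deg C 5% CO2, luciferase detection reagent, 12 min RT, luminescence. Inhibition = undesired.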
* = called active by the depositor; ? = inconclusive; . = no result given; [ ] = dose if it differs, or a comment. A selection: hits, their analogues and other compounds. The true share with any hit is near 5.9%. Calls come from the whole dose curve; as a rule, active = well fitted curve in the direction sought with a large enough effect; inconclusive = small, poorly fitted or top-dose-only effect, or another doubt; inactive = no such curve, though single readings can be large; an effect the other way counts as inactive or inconclusive. Potency is the fitted concentration of half-maximal effect.

SMILES | Gal4-VP16 FLuc | RORgamma inh | GLP-1R inv ag | GLP-1R agonist | HEK293 tox
CCOC(=O)c1cnc2ccc(OCC)cc2c1N1CCN(c2cccc(Cl)c2)CC1 | . | . | ? | . | 1%
CC(C)[C@@H]1CC[C@@H](C)C[C@H]1OC(=O)C[n+]1cc(-c2ccc(Cl)cc2)n2c1CCCCC2 | 11µM* | ? | ? | 5% | -22%
COc1ccccc1N1CCN(c2nc3ccc(C)cc3n3nnnc23)CC1 | . | . | 13% | . | 9%
CC1(C)OC(C(O)(c2cc(C(F)(F)F)cc(C(F)(F)F)c2)c2cc(C(F)(F)F)cc(C(F)(F)F)c2)C(C(O)(c2cc(C(F)(F)F)cc(C(F)(F)F)c2)c2cc(C(F)(F)F)cc(C(F)(F)F)c2)O1 (stereo unspecified) | 0%[10 µM] | 4%[10 µM] | . | . | .
COc1cc(CNCc2ccccn2)ccc1OCc1ccccc1Cl | ? | 14µM* | ? | 9% | 6%
CCSc1cnn(-c2ccccc2)c(=O)c1SCC | 16% | ? | 4% | 3% | 48%
Cc1ccc2c(=O)cc(C(=O)Nc3sc4c(c3C(=O)NCc3ccco3)CCCC4)oc2c1C | . | . | 2% | . | 18%
CCOc1ccccc1NC(=O)C(Cc1ccccc1)NS(=O)(=O)c1ccc(Br)s1 (stereo unspecified) | . | . | 11µM* | -13% | -7%
Cc1cc(OCC(O)CN2CCN(c3ccccn3)CC2)cc(C)c1Cl (stereo unspecified) | -12% | -4% | 11µM* | -1% | -10%
CNC(=O)C[C@@H](N)C(=O)N[C@@H](C(=O)N[C@@H]1C(=O)N2[C@@H]1SC(C)(C)[C@@H]2C(=O)O)c1ccc(O)cc1 | 3% | 1% | . | -1% | .
CCc1ccc(CNC(=O)c2ccc3c(c2)nc2n3CCCCC2)cc1 | . | . | 12% | . | 6%
O=C(Nc1nccs1)c1ccc(Br)s1 | ? | 11µM* | 6% | 5% | 0%
C/C(=N\N=C(/N)SC1CC(=O)N(c2ccccc2)C1=O)c1cccs1 (stereo unspecified) | 4% | ? | -28% | -1% | -12%
O=C(N/N=C/c1cccnc1)c1ccc(F)cc1 | -13% | 2% | 19% | 6% | 7%
COc1ccc(C(=O)N2CCC3(CCN(Cc4ccccc4OC)CC3)CC2)cc1 | -8% | -16% | . | . | .
CCCCSc1cnn(-c2ccccc2)c(=O)c1SCCCC | 14µM* | ? | ? | 6% | 33%
Cc1ccc(C(C)NC(=S)NC2CCCCC2)c(C)c1 (stereo unspecified) | 3.5µM* | 3.2µM* | ? | 2% | -46%
Cn1cc(S(=O)(=O)N2CCc3ccccc32)cc1C(=O)NC(C)(C)C | 5µM* | -6% | -26% | -4% | -12%
COc1ccc(OCC(=O)Nc2nccs2)cc1 | 7.9µM* | 3.5µM* | -2%[0.307 µM] | -16% | -1%[0.307 µM]
COc1ccc2c(c1)OC1=C(C(=O)CCC1)C2C1=C(O)CCCC1=O (stereo unspecified) | 10% | 11µM* | -7% | -7% | 4%
CC(NC(=S)Nc1ccc(Cl)cc1)C(c1ccccc1)N1CCOCC1 (stereo unspecified) | 6.3µM* | 6.3µM* | ? | 4% | ?
COC(=O)c1ccc(COC(=O)c2ccc(CS(=O)(=O)c3ccc(C)cc3)cc2)cc1 | -10% | -5% | -6% | 8% | 0%
COc1ccc(C)cc1S(=O)(=O)Nc1cccc(-c2ccc(N3CCCC3)nn2)c1 | . | . | 1% | . | -4%
CCOC(=O)C1=C(C)N=c2s/c(=C/c3ccco3)c(=O)n2C1c1cccc(OC)c1 (stereo unspecified) | 2% | -26% | 11µM* | -11% | 1%
CC(C)NC(=O)CN1C(=O)c2cccnc2Sc2ccccc21 | . | . | 1% | . | 4%
